Source: PubChem
FBW7 act: human FBW7 E3 ligase activation, primary screen. 650,000 compounds, 0.13% hits. normalized activity (activation), % at 26.1 µM. AID 1259310. AlphaScreen FBW7–phospho-cyclin E peptide binding, activator screen; in the data active = normalized activity above about 1.9%;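 also: purified mutant Fbw7 with reduced substrate affinity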
GPR151 ag: activates the human receptor GPR151; Q8TDV0; PathHunter beta-arrestin GPR151 cells, luminescence; activation, % at 11.2 µM; 650,000 compounds, 1% hits; AID 1508602; in the data active = activation above about 4.9%;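 also: 0% = median of compound wells and 100% = cells with positive control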
MITF primary: inhibitors of human MITF; O75030; AlphaScreen MITF homodimerization, bead proximity signal; inhibition, % at 2.6 µM; 650,000 compounds, 0.91% hits; AID 1259374; in the data active = inhibition above about 50%;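 also: 0% = vehicle wells with protein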
Target sequence (O75030 whole entry, looked up): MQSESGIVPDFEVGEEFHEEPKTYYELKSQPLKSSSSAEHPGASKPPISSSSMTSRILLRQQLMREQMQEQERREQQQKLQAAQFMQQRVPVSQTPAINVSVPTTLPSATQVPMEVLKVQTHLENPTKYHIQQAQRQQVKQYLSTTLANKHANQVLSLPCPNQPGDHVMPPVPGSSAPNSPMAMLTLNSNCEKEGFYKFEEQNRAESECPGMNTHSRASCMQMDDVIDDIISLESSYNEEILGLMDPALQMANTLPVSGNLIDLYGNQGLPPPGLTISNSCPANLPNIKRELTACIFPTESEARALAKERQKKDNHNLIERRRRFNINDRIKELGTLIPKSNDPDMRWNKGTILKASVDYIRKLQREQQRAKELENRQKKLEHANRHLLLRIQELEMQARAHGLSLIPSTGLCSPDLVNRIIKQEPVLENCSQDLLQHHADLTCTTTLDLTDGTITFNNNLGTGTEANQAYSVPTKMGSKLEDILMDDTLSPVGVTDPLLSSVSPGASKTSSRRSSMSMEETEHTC
TEAD-YAP block: TEAD-YAP interaction inhibition | AID 1259422 | HEK-TIYL cells, TEAD-Gal4/YAP UAS-luciferase luminescence | 640,000 compounds, 1.4% hits | inhibition, % at 9.12 µM; in the data active = inhibition above about 32%;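 also: 0% = median of test compound wells and 100% = reference inhibitor wells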
GPR151 confirm: human GPR151 activation, confirmation screen. shares compounds with GPR151 ag. GPR151 PathHunter beta-arrestin cells, luminescence, 90 min; % of EA-reagent control over plate median. activation, % at 11.2 µM. 6,700 tested, under 10 active. AID 1508609;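 active = mean percent activation across replicates above the confirmation screen cutoff of 4.91%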
GPR119 counter: GPR119 activation, counter-screen for GPR151 activators | shares compounds with GPR151 ag | GPR119 PathHunter beta-arrestin cells, luminescence, 90 min; 0 = compound-well median, 100 = enzyme-acceptor control | activation, % at 11.2 µM | 6,700 compounds, 0.3% hits;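 active = mean percent activation in the counterscreen above 29.09%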;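 also: counterscreen on off-target GPR119 to flag nonselective hits from the GPR151 activator screen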
* marks the source's active call; other numbers are inactive results; · = no result shown; ! = not confirmed by another sample. In the library only some 3.4% were active in any assay of this set; here they are far more common.

SMILES | FBW7 act | GPR151 ag | MITF primary | TEAD-YAP block | GPR151 confirm | GPR119 counter
CCCS(=O)(=O)N1CCN=C1SCc1cccc([N+](=O)[O-])c1 | 0 | 5.3* | 8 | -14 | 0 | -2
COc1cc(-c2nc(-c3ccccc3)c(-c3cccs3)[nH]2)cc(OC)c1OC | 0 | 5.0* | -5 | -3 | -1 | -5
COc1cccc(/C=N\NC(=O)c2cnccn2)c1O | -1 | 5.3* | 38 | -14 | 0 | 1
O=C1C(=O)N(CCN2CCOCC2)C(c2ccc(F)cc2)/C1=C(\O)c1ccc(F)cc1 (centres undefined) | 0 | 0 | -1 | -4 | · | ·
CC(=O)c1ccccc1NC(=O)CSc1n[nH]c(N)n1 | 0 | 8.0* | 2 | 8 | 0 | 6
O=[N+]([O-])c1nn(-c2ccc(Cl)cc2)n(O)c1=NCCO | 0 | -1 | 3 | -8 | · | ·
Cc1cccc(NCC(=O)N/N=C/c2ccccc2O)c1 | 0 | 7.2* | 10 | 1 | 2 | 4
Cc1c(-c2ccc(Cl)cc2)noc1C1CCN(CCc2ccccc2)CC1 | 0 | 8.2* | 9 | · | 2 | -1
Cc1nnc(SCc2cc(=O)n3[nH]cnc3n2)s1 | 0 | 5.7* | 14 | 11 | -1 | -5
CCOC(=O)c1c(NC(=O)CSc2nnc(CNC(=O)c3cccs3)n2-c2ccc([N+](=O)[O-])cc2)sc2c1CCCCC2 | 1 | 1 | -15 | -5 | · | ·
COc1ccc(-c2nc3c(cnn3-c3ccccc3)c(=O)[nH]2)cc1 | 1 | 1 | 13 | -3 | · | ·
COc1ccc(N2CCN(S(=O)(=O)c3ccccc3C(F)(F)F)CC2)cc1 | 0 | 5.1* | 0 | 2 | 0 | 1
COc1cccc(/C=N/NC(=O)c2[nH]nc(-c3ccccc3)c2C)c1O | 0 | 7.6* | 25 | 10 | 0 | -13
c1ccc(-c2nnc3ccc(SCc4cccnc4)nn23)cc1 | 0 | 0 | -1 | 5 | · | ·
COc1ccc(NC(=O)Cc2nc3ccccc3[nH]2)cc1 | 0 | 18* | 3 | 38* | 1 | 10
COc1cc(OC)c(Nc2cccc[n+]2C)cc1Cl | 0 | 1 | -10 | 4 | · | ·
O=C(Cc1c(O)c2ccccc2[nH]c1=O)NCc1ccccn1 | 0 | 5.6* | 16 | 4 | 0 | 6
O=C(CCC1CCCN(C(=O)C2CCCCC2)C1)N1CCN(c2ccccn2)CC1 (centres undefined) | 1 | 1 | -8 | 7 | · | ·
O=C(N/N=C/c1ccc(O)c(I)c1)c1ccc2c(c1)OCCO2 | 0 | 1 | -12 | -15 | · | ·
CC1=C(C(=O)N2CCOCC2)C(c2ccc(Cl)cc2)NC(=S)N1 (centres undefined) | 0 | 0 | -11 | -4 | · | ·
O=C(NCc1cccnc1)c1ccnc(Nc2cnccn2)c1 | 1 | 6.6* | 9 | 5 | -1 | 3
COc1cc([N+](=O)[O-])ccc1NC(=O)/C=C/c1ccccc1 | 0 | 2 | -9 | 7 | · | ·
Cc1ccnc(-n2cccc2CN2CCc3c(nc(N4CCCC4)[nH]c3=O)C2)c1 | 0 | 5.0* | 5 | 7 | 0 | 6
COc1ccc(C(=O)COC(=O)CCC(=O)Nc2ccccc2Cl)cc1 | 0 | 1 | -1 | -4 | · | ·
CC(=O)Oc1ccc(N2C(=O)c3ccc(C(=O)c4ccc([N+](=O)[O-])cc4)cc3C2=O)cc1 | 0 | 0 | -9 | -1 | · | ·
SMILES | FBW7 act | GPR151 ag | MITF primary | TEAD-YAP block | GPR151 confirm | GPR119 counter
CCOC(=O)C(=O)Nc1ccc2nc3n(c(=O)c2c1)CCCCC3 | 0 | 5.4* | -22 | 2 | 0 | -6
O=C(CSc1nnc(-c2cccnc2)o1)c1cc2ccccc2oc1=O | 1 | 6.2* | 14 | 5 | -1 | -5
Nc1cc2c(cc1[N+](=O)[O-])OCCO2 | 0 | 0 | -12 | -3 | · | ·
CCOc1ccc(-c2cccc(NC(=O)COc3ccc(C(=O)c4ccccc4)cc3)c2)nn1 | 0 | 7.3* | 21 | 5 | -1 | -1
O=C(Nc1ccc2c(c1)OCO2)c1cc(C2CC2)on1 | 0 | 1 | -13 | -47 | · | ·
O=C(Nc1c2c(nn1-c1ccc(Cl)cc1)CS(=O)(=O)C2)C1(c2ccc(Cl)cc2)CCCC1 | 0 | 0 | 12 | -9 | · | ·
COc1ccc(C2=NN(c3nc(-c4ccc(OC)c(F)c4)cs3)C(c3ccco3)C2)cc1 (centres undefined) | 0 | 0 | 1 | 4 | · | ·
FC(F)(F)c1ccc(Cn2cnc3c(NC4CC4)nc(Nc4ccc(N5CCOCC5)cc4)nc32)cc1 | 0 | 2 | 7 | -7 | · | ·
Cc1ccc(S(=O)(=O)Nc2ccccc2C(=O)NC(C)c2ccccc2)cc1[N+](=O)[O-] (centres undefined) | 0 | 1 | -4 | 10 | · | ·
Cc1ccc(-c2nnc(SCC(=O)N3CCOCC3)o2)cc1 | 0 | -1 | -3 | -68 | · | ·
CCCCSc1nnc2c(n1)OC(c1ccccc1OC)Nc1ccccc1-2 (centres undefined) | 0 | -2 | 0 | -9 | · | ·
O=S(=O)(c1ccc(Nc2nc3ccccc3n3nnnc23)cc1)N1CCOCC1 | 0 | 5.1* | 4 | -19 | 0 | 0
Cn1nccc1C(=O)n1cc(Br)cn1 | 0 | 1 | -2 | -4 | · | ·
Cc1ccc(C)c(-c2cc(C(=O)NN3CCOCC3)c3ccccc3n2)c1 | 0 | 5.4* | -2 | -2 | -1 | -10
CCCCOc1ccc(/C=C2\C(=O)ON=C2c2ccc(Cl)cc2)cc1 | 0 | -1 | 24 | 9 | · | ·
COc1ccc(S(=O)(=O)Nc2ccc(NC(C)=O)cc2)cc1Cl | 0 | 0 | -5 | 1 | · | ·
CCc1ccc(N(CC(=O)OC)S(C)(=O)=O)cc1 | 1 | 1 | 14 | 4 | · | ·
CCOc1cc(/C=N/Nc2nc3c(c(=O)[nH]c(=O)n3C)n2Cc2ccc(C)cc2)ccc1O | 0 | -1 | 10 | 16 | · | ·
O=C(NCCSC1CCCCC1)Nc1ccccc1 | 0 | 5.1* | -10 | 1 | -1 | -18
COc1cc(C(=O)NNC(=O)CCN2CCCCC2)cc(OC)c1OC | 0 | 4.9* | -16 | 9 | -1 | -14
CCOC(=O)c1c(-c2ccc(C)o2)csc1NC(=O)c1cccs1 | 0 | 8.2* | 11 | 2 | -1 | 2
CCCC1=NN2C(=N)/C(=C/c3ccc(N(C)C)cc3)C(=O)N=C2S1 | 0 | 1 | 7 | 2 | · | ·
Cc1ccc(-c2[nH]ncc2CN(C)Cc2c(C)n[nH]c2C)cc1C | 0 | -2 | 1 | 7 | · | ·
O=C(c1cc(Cl)ccc1[N+](=O)[O-])n1cnc2ccccc21 | 1 | -1 | 15 | 9 | · | ·
CS(=O)(=O)c1ccc2nc(NC(=O)CS(=O)(=O)c3ccc(Cl)cc3)sc2c1 | 0 | 5.4* | 3 | 6 | 1 | 6
